Data published in PubChem BioAssay (NCI).
This is part of a sample that, as a whole, favours compounds with a hit. Of some 83,000 tested, about 20% had one in any assay.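 Negative percent growth values reflect cell death: -40 means 40% of the cells present at the start died, and -100 means all died.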 Unmarked numbers belong to inactive results. Calls of active or inactive are those of the source. Rule for the calls: active = growth percent below 10; inactive = the rest.

Columns and labels:
Experiment in all cases: NCI-60 one-dose screen, 48 h (100 = growth as untreated, 0 = no growth, -100 = all killed)
Conditions in all cases: 10 µM unless noted
[1] = test system: NCI-H23 lung
[2] = test system: NCI-H226 lung
[3] = test system: NCI-H322M lung
[4] = test system: HOP-62 NSCLC
[5] = test system: NCI-H460 lung
[6] = test system: HOP-92 NSCLC
[7] = test system: NCI-H522 lung
[8] = test system: A549/ATCC NSCLC
[9] = test system: 786-0 renal
[10] = test system: COLO 205 colon
[11] = test system: DU-145 prostate
[12] = test system: MALME-3M melanoma
[13] = test system: MDA-MB-231 breast
[14] = test system: RXF 393 renal
[15] = test system: SF-268 CNS
[16] = test system: SF-295 CNS
[17] = test system: SF-539 CNS
[18] = test system: UACC-257 melanoma
[19] = test system: M14 melanoma
[20] = test system: K-562 leukemia

SMILES | growth [1] | growth [2] | growth [3] | growth [4] | growth [5] | growth [6] | growth [7] | growth [8] | growth [9] | growth [10] | growth [11] | growth [12] | growth [13] | growth [14] | growth [15] | growth [16] | growth [17] | growth [18] | growth [19] | growth [20]
Nc1nc(-c2ccc(F)cc2)cc(-c2cnn(-c3ccccc3)n2)n1 | 99.1% | 105% | 93.9% | 101% | 103% | 94.1% | 82.2% | 95.3% | 107% | 105% | 104% | 124% | 102% | 97.4% | 98.8% | 107% | 106% | 95.8% | 117% | –
CC1=N/C(=C\c2cccc(Br)c2)C(=O)O1 | 106% | 106% | 106% | 92.8% | 106% | 107% | 87.7% | 89.3% | 102% | 106% | 109% | 98.8% | 105% | 112% | 98.6% | 108% | 115% | 80.6% | 104% | –
CCCCN(CC)CCCCCCCCCCN1CCCc2cc(OC)ccc21 | 13.2% | 103% | 54.2% | 106% | 28.5% | 31.8% | 38.8% | 91% | 60.4% | 83.4% | 48.5% | -28.6% (active) | – | 92.7% | 49.7% | 43.5% | 93.1% | 103% | 88.2% | -38.7% (active)
CN1Cc2c(cc(CN3CCCCC3)n2C)C(c2ccc(Br)cc2)C1 (centres undefined) | 84.6% | 90.7% | 91.5% | 91.1% | 96.9% | 53.9% | 90.5% | 93.8% | 66.5% | 83.1% | 96.5% | 22.8% | – | 74.8% | 92.6% | 81.3% | 76.1% | 13.4% | 14.1% | 34.9%
CC[C@H](Nc1cc(C)nc(N)n1)c1nc2cccc(NCc3ccc(C(=O)NO)cc3)c2c(=O)n1-c1ccccc1 | -6.84% (active) | 64.7% | 47.7% | 34.5% | 30.1% | -3.07% (active) | -63.7% (active) | 60.1% | 44.1% | -51.8% (active) | 36.4% | 37.6% | 0.273% (active) | -6% (active) | 27.6% | 64.2% | -20.6% (active) | 12.3% | 16.3% | –
O=C(Cn1cc(CN2C(=O)c3ccccc3S2(=O)=O)nn1)Nc1ccc([N+](=O)[O-])cc1Cl | 90% | 91.8% | 94.5% | 101% | 102% | 107% | 101% | 106% | 105% | 103% | 105% | 101% | 90% | 110% | 100% | 108% | 101% | 98.6% | 106% | –
CCCCN(CCCC)CCC(C)(O)c1cc2ccccc2c2ccccc12 (centres undefined) | 83.8% | 107% | 73.5% | 106% | 90.1% | 44.2% | 91.4% | 83.5% | 103% | 92.7% | 75% | 30.7% | – | 87.8% | 57.3% | 79.8% | 103% | 82.8% | 90.7% | 15.7%
COC(=O)[C@H](C(C)C)n1c(=O)c2cc(OC)c(OC)cc2c2cnc3[nH]ccc3c21 | 62.1% | 46.4% | 48.5% | 45.8% | 41.2% | 13.7% | 62.8% | 40.7% | 52.9% | 57.5% | 51.4% | 85.1% | 48% | -0.674% (active) | 45.6% | 25.2% | 9.26% (active) | 78.7% | 76.1% | –
O=C(Nc1cccc2c1C(=O)c1cccc(Nc3cccc4c3C(=O)c3cccc(NC(=O)c5ccccc5)c3C4=O)c1C2=O)c1ccccc1 | 108% | 102% | 112% | 104% | 113% | 90.7% | 112% | 90.1% | 117% | 117% | 120% | 120% | – | 120% | 110% | 100% | 109% | 103% | 104% | 116%
Nc1c(C(=O)Nc2ccccc2Cl)sc2nc3c(cc12)CCCCCC3 | 72.4% | 31% | 49.2% | 27% | 30.8% | 39.4% | 58% | 29% | -55.3% (active) | 33.8% | 56.3% | -13.3% (active) | – | -34.6% (active) | 38.4% | 36.6% | 14.3% | 58.4% | 34.5% | 23.3%
CC/C(=C(\c1ccccc1)c1ccc(OCCNC)cc1)c1ccccc1 | -90.5% (active) | -84.1% (active) | -99.5% (active) | -64.2% (active) | -71.3% (active) | -85.6% (active) | -74.9% (active) | -39.2% (active) | -92.7% (active) | -85.5% (active) | -66.8% (active) | -92.9% (active) | – | -97.6% (active) | 1.29% (active) | -99.3% (active) | -98% (active) | -68.4% (active) | -89.7% (active) | -5.96% (active)
O=C1C=CC(Nc2ccccc2[N+](=O)[O-])C1Nc1ccccc1[N+](=O)[O-] (centres undefined) | 6.85% (active) | -41.7% (active) | 79.1% | 90.9% | 59% | -56.5% (active) | -90.1% (active) | 92.2% | -76.7% (active) | -79.2% (active) | -69.1% (active) | -89.7% (active) | – | -96.4% (active) | 75.8% | 67.5% | -93.6% (active) | 28.7% | -68.9% (active) | 5.11% (active)
Oc1ccc(Nc2nccc(-c3ccc4ccccc4c3)n2)cc1 | 30.7% | 60.9% | 44.4% | 36.9% | 14.8% | 89.5% | 30.9% | 14.1% | 40.1% | 98% | 55.5% | 59.8% | 30.5% | 60.3% | 47.4% | 61.4% | 37% | 26.7% | 11.1% | –
CCN(CC)CCCNc1cccc2c(SCc3ccccc3)ccnc12 | 69.3% | 89.8% | 41.6% | 94.8% | 72% | 26.2% | 52% | 63.7% | 72.7% | 106% | -22.8% (active) | -84.3% (active) | – | 88.4% | 23.9% | 61% | 81.4% | 88.1% | -47.4% (active) | -63% (active)
CC[C@H](Nc1nc(N)nc(C)c1C#N)c1nc2cccc(NCc3ccc(C(=O)NO)cc3)c2c(=O)n1-c1ccccc1 | -22.9% (active) | 24.3% | 15% | 9.2% (active) | 3.85% (active) | -16.7% (active) | -37.6% (active) | 1.14% (active) | 6.94% (active) | -2.48% (active) | 17.2% | 21.5% | 7.58% (active) | -21.7% (active) | 9.63% (active) | -3.97% (active) | -18.8% (active) | 0.817% (active) | 0.234% (active) | –
Cc1cccc(NC(=O)c2sc3nc4c(cc3c2N)C(=O)CCC4)c1 | 53.1% | 56.6% | 37.2% | 42.9% | 6.09% (active) | 64.5% | 11.7% | 31.4% | 31.3% | 3% (active) | 9.01% (active) | – | 36.6% | 22.7% | 64.8% | 20.6% | -27.7% (active) | 76.3% | 21.8% | 18.8%
